Results filed as inconclusive are left out. A number with no mark means an inactive call. The source made the active and inactive calls. Calls follow the shape of the dose curve; as a rule, active = well fitted activation curve with a large enough effect; inconclusive = small, poorly fitted or top-dose-only effect; inactive = no such curve, though single readings can be large or run the other way.
Potency is read from the fitted curve at half-maximal effect.

The assay is described as follows: qHTS Assay for NPC1 Promoter Activators: Hit Validation Using Renila Luciferase Read-Out for NPC1. As to activity change, positive = activation: % of control where 0% means no effect. Conditions: Huh7 NPC1 promoter-luciferase reporter, luminescence, 24 h; series mostly up to 76.9 µM; activity change, positive = activation: at the top concentration. The text has this: Niemann Pick Type C (NPC) is a rare neurodegenerative lipidosis that is characterized by lipid storage in the endosomal/lysosomal system. Treatment modalities for this devastating disease are currently non-existent due to the severe obstacles associated with accessing the central nervous system with proteins or genes. The majority of mutations causing NPC disease are missense mutations that are distributed throughout the length of the NPC1 protein, with the most prevalent being the I1061T allele. Although NPC1 mutant proteins may be functional, they are typically trapped in the ER due to misfolding. […] We have developed and optimized a cell based renilla luciferase reporter assay in 1536 well format for the identification of up-regulators of the mutant Rab9 promoter. This assay presents data on the validation of hits from the primary screen, which used a firefly luciferase read-out. NIH Chemical Genomics Center [NCGC] NIH Molecular Libraries Probe Production centers Network [MLPCN] MLPCN Grant: MH089375 Assay Submitter (PI): Yiannis A. Ioannou
Huh7 cells stably expressing NPC promoter-luciferase will be seeded at 1,500 cells/well in 5 uL in 1,536-well white opaque plates with 23 nL/well of compound in DMSO solution. The assay plates will be incubated at 37 deg C for 24 hours, after which 3 uL/well BriteLite plus luciferase detection reagent mixture (Perkin Elmer) will be added. Luminescence signal will be measured in a ViewLux plate reader (Perkin Elmer) after a 10 minute incubation at the room temperature.
On to `Cc1ccc(S(=O)(=O)N2CCN(c3cnn(C)c(=O)c3Cl)CC2)cc1`, for which the “activity change, positive = activation” value was -6.07%. Still for that read-out and setting: the figure for `CC(=O)[C@@H]1[C@@H](C(=O)c2ccc(C)cc2)[C@]2(C(=O)Nc3ccccc32)[C@H]2C=Cc3cc(F)ccc3N12` is 6.88%; for `CCCCc1cc(=O)oc2cc(OCC(=O)N3CCOCC3)ccc12` it is 7.43%; for `O=C(c1cccc(Oc2ccc([N+](=O)[O-])cc2)c1)N1CCOCC1` it is -24.6%. In the case of `CC1CCCN(S(=O)(=O)c2ccc(C(=O)Nc3nnc(-c4ccncc4)o3)cc2)C1` (stereo not given), the “activity change, positive = activation” value was -61.4%. Turning to `COC(=O)c1ccc(NC(=O)c2ccc3nc(C)sc3c2)cc1`, the “activity change, positive = activation” value is -9.33%. On the same count and under the same terms, then `Cc1ccc2nc(Nc3ccc(Cl)cc3)c3nncn3c2c1`, with -31.7%; and `Cc1nn(CCCC(=O)NCc2ccc(F)cc2)c(C)c1[N+](=O)[O-]`, with -8.33%. Still for that read-out and setting: the figure for `COc1ccc(-n2c(N)c(C(=O)NCc3ccco3)sc2=S)cc1` is 0.357%; for `CC(C)(C)NC(=S)NNC(=O)c1ccc2ncccc2c1` it is -37.5%; for `O=C(Nc1nc2ccc(F)cc2s1)c1ccc(N2CCCC2=O)cc1` it is -20.4%. Still for that read-out and setting: then `Cc1ccc(C(=O)NC2CCN(CC(=O)Nc3c(C)cc(C)cc3C)CC2)cc1`, with -9.61%.

With `O=C(O)CSc1nnc(-c2ccncc2)n1CCc1ccccc1`, the “activity change, positive = activation” value is 5.75%. As to `O=C(c1cc2cc([N+](=O)[O-])ccc2oc1=O)n1cccn1`, the “activity change, positive = activation” value was 16.8%. The same measure, in the same setting: the figure for `Cc1ccc(C(=O)c2cncc(Br)c2)cc1` is -4.32%. Same read-out and setting: then `CCN(C(=O)COC(=O)c1ccc(C=O)cc1)c1c(N)n(Cc2ccccc2)c(=O)[nH]c1=O`, with 2.21%. `COC(=O)c1ccccc1S(=O)(=O)NNC(=O)Nc1ccccc1`: the “activity change, positive = activation” value is -8.36%.

`NC(=O)C1(NC(=O)[C@@H]2CC3(CC(c4cccc(NC(=O)[C@@H]5CCC(=O)N5)c4)=NO3)CN2C(=O)c2ccccc2)CC1` (stereo not given in full): the “activity change, positive = activation” value was -9.26%.

`Cc1ccc(C#N)c(SCC(=O)Nc2nccs2)n1`: the “activity change, positive = activation” value was -7.61%.

On to `CC1=C(C(=O)OC2CCCC(C)C2)C(c2ccccc2)NC(=O)N1` (stereo not given), for which the “activity change, positive = activation” value was -33.8%.

For `COc1ccc2oc(=O)c(C(=O)NC(C)c3ccccc3)cc2c1` (stereo not given), the “activity change, positive = activation” value is -2.14%. Still for that read-out and setting: the figure for `CCCOP(=O)(c1ccc(N(C)C)cc1)C(O)c1cccnc1` (stereo not given) is 5.33%; for `O=C(/C=C/c1ccco1)NCC1OCCc2ccccc21` (stereo not given) it is 11.3%. Still for that read-out and setting: the figure for `COc1ccc(NC(=O)CCCN2C(=O)C(c3ccccc3)Oc3cccnc32)cc1OC` (stereo not given) is -18.8%; for `Cc1ccc(NC(=O)Nc2cccc3ccccc23)cc1` it is -1.3%. Same read-out and setting: then `COc1ccc(NC(=S)NNC(=O)c2cccs2)cc1`, with -67.6%. Take `N#C/C(=N\Nc1ccc(Cl)cc1)C(=N)N1CCCCC1`: the “activity change, positive = activation” value was -69.1%. Consider `O=C(Nc1ccc(-c2nc3cccnc3s2)cc1)c1ccc(Cl)nc1`, for which the “activity change, positive = activation” value is 1.87%. As to `CC(=O)Nc1nnc(SCC(=O)NCCOc2ccccc2)s1`, the “activity change, positive = activation” value is 3.94%. On to `CCOC(=O)CSc1nc2cc(C)ccc2cc1C#N`, for which the “activity change, positive = activation” value is -34.8%.

With `O=C(CCNC(=O)c1ccc(Br)o1)NCc1ccc(Cl)cc1`, the “activity change, positive = activation” value is 2.26%. Same read-out and setting: then `Cc1nc(SCC(=O)NC(=O)NC(C)(C)C)nc(C)c1C`, with -0.535%. The same measure, in the same setting: the figure for `CC1CC(C)CN(CC(=O)N2CCOCC2)C1` (stereo not given) is 9.94%; for `O=C(CSc1ncccn1)Nc1cccc2ccccc12` it is 10.9%. Take `O=C(CSc1nnc(-c2csc3c2CCCC3)o1)Nc1ccccc1`: the “activity change, positive = activation” value was -80.6%. Consider `CCOC(=O)c1ccccc1NC(=O)CSc1nnc(Cc2cccn2C)n1-c1ccc(F)cc1`, for which the Potency is 46.3 µM (active).

On to `COc1cccc(NC(=O)CN2C(=O)CSc3ccc(S(=O)(=O)N4CCC(C)CC4)cc32)c1`, for which the “activity change, positive = activation” value was -64%. Consider `Cc1ccc(CNC(=O)Nc2ccc(C)cc2)cc1`, for which the “activity change, positive = activation” value was -6.85%. Same read-out and setting: the figure for `Cc1c(C(O)CN2CCN(Cc3ccc4c(c3)OCO4)CC2)c2ccccc2n1C` (stereo not given) is 13.3%; for `CCOC(=O)c1csc(COc2ccc(OC)cc2)n1` it is -7.41%.

These data come from PubChem BioAssay AID720526 (National Center for Advancing Translational Sciences (NCATS), 2013).
